TTR transcr act: increases transthyretin transcription. SH-SY5Y TTR promoter Gaussia luciferase, luminescence; 100% = recombinant luciferase protein wells. activation, % at 16.7 µM. actives 1.3% (n = 92,000). AID 1117267;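 active means activation above the mean of all tested compounds plus 3 SD, cut at about 9.5% in these data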;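 further: cells exposed to compounds for one day before reading; 0% = median of all test compound wells on the plate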
TTR inh HuH7: HuH7 TTR transcription inhibition, counter-screen. AID 1117279. actives 4% (n = 1,100). inhibition, % at 16.7 µM. shares compounds with TTR transcr act. HuH7 TTR promoter-Gaussia luciferase reporter, luminescence;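 active means average inhibition above the solvent-only control wells' mean plus 3 SD, cut at about 15% in these data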;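 further: 0% = cells with DMSO only and 100% = cells with inhibitor control FD; inhibitors lower well luminescence so higher value means more inhibition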
TTR up confirm: confirmation of human transthyretin transcription activators; 1,100 tested, under 10 active; shares compounds with TTR transcr act; SHSY5Y TTR promoter Gaussia luciferase, luminescence; 100% = purified Lucia enzyme wells, no cells; activation, % at 16.7 µM;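 active means mean activation above a set limit taken from the earlier primary screen, cut at about 11% in these data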;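 further: 0% = DMSO-treated cells and 100% = recombinant Lucia luciferase without cells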
* = called active by the depositor. The entries come from a sample that favours hits as a whole.

SMILES | TTR transcr act | others
C[C@H]1[C@@H](OC(=O)NCc2ccco2)CC[C@@]23CCCN2C(=O)CCC[C@@H]13 | 3
O=C(NCCc1nc2ccccc2n1C/C=C/c1ccccc1)C1CCCCC1 | -1
CC(=O)O[C@H]1[C@H](OC(C)=O)C[C@]2(OC(C)=O)C[C@H]1OC2=O | 3
Cc1ccc(NC(=O)CSc2nnc(NC(=O)c3ccco3)s2)cc1 | -2
COc1ccc(-c2cc3c(c4c2ccn4C)C2CCC3C2)cc1 (centres undefined) | -1
CCC1NC(=O)c2cccnc2-n2c1nc1cc(OC)c(OC)cc1c2=O (centres undefined) | -1
Clc1ccc(CNc2ccc3nnc(-c4ccccc4)n3n2)cc1 | 4
CC(C)(C)N1CC(C(=O)Nc2cccc(Cl)c2Cl)CC1=O (centres undefined) | 1
Cc1ccc(NC(=S)Nc2cccc(-c3n[nH]c(=S)o3)c2)cc1 | 74* | TTR inh HuH7=1;TTR up confirm=0
CN(C)S(=O)(=O)c1ccc2nc(COCc3nc4ccc(S(=O)(=O)N(C)C)cc4[nH]3)[nH]c2c1 | 0
CCc1ccccc1NC(=O)c1ccc(OCc2c(C)noc2C)cc1 | 49* | TTR inh HuH7=-12;TTR up confirm=1
O=C1CCC[C@H]2CC3(CC[C@]24CCCN14)OCCO3 | 0
Cc1cc(/C=N/N2CCN(C)CC2)c(C)n1-c1ccccc1F | 9.7* | TTR inh HuH7=-12;TTR up confirm=1
CC(=O)NC(C)c1cc(Cl)c2cccnc2c1O (centres undefined) | -6
COC(=O)CNC(=O)CN1C(=O)N(c2cccc(Cl)c2)C(N(O)C(=O)Nc2cccc(Cl)c2)C1(C)C (centres undefined) | 10* | TTR inh HuH7=-5;TTR up confirm=-1
O=C1C(CN2CCCC2)CCCC1CN1CCCC1 (centres undefined) | 2
Cc1ccccc1CN1CCCCC(NC(=O)Nc2cccc(F)c2)C1=O (centres undefined) | 0
Cc1cccc2c3nc4ccccc4nc3n(C)c12 | -1
COc1ccc(CN2C(=O)[C@]3(NCCc4c3[nH]c3ccc(OC)cc43)c3cc(Br)ccc32)cc1 | 0
CCn1c(=O)n2n(c1=O)[C@H]1C[N+](Cc3ccc4c(c3)OCO4)=C(N)NC1=C(C)C2 | 1
Cc1cccc(N(C(=O)Cn2nnc3ccccc32)C(C(=O)NCc2ccco2)c2ccncc2)c1C (centres undefined) | 1
CCCCNC(=O)O[C@H]1CC[C@@]23CCCN2C(=O)CCC[C@H]3[C@H]1CCC | 3
COC(=O)[C@]12C[C@H](CC(=O)N3CCCC3)C(=O)N(CCc3ccc(OC)c(OC)c3)C1=C[C@H](C(C)C)O[C@@H]2C1CC1 | 0
CC(C)CN1C(=O)C[C@@]2(C(=O)N(C)c3ccc(NC(=O)C(F)(F)F)cc32)C1c1ccccc1 (some centres undefined) | 5
O=C(O)Cn1cc(C(=S)N2CCCCC2)c2ccccc21 | 0
SMILES | TTR transcr act | others
C#CCN1C(=O)[C@]2(NCCc3c2[nH]c2ccc(OC)cc32)c2cc(F)ccc21 | -2
O=C(OCc1cn(Cc2ccccc2F)nn1)N1CCOCC1 | 5
CC(C)CC(NC(=O)C(Cc1ccc(OCc2ccccc2)cc1)NC(=O)OC(C)(C)C)C(N)=O (centres undefined) | -3
CC1CCC(=O)N(CCOc2ccccc2)CC1 (centres undefined) | 1
CSCc1c(C(=O)Nc2ccc(N3CCOCC3)cc2)oc2ccccc12 | 14* | TTR inh HuH7=-12;TTR up confirm=0
O=C(Nc1ccc(Cl)cc1)C1Cc2c(-c3ccc(Cl)cc3)ccnc2O1 (centres undefined) | 1
Cc1ccc(Cc2c(-c3ccccc3)nc3ccc(Br)cn23)cc1 | 1
O=C(Cc1cccs1)NC1CCCCN(Cc2ccc(Cl)cc2)C1=O (centres undefined) | 5
CCCCCCCCN1C(=O)[C@@H](CC(=O)N2CCN(C(=O)OCC)CC2)C[C@@]2(C(=O)OC)C1=C[C@H](C(C)C)O[C@@H]2C1CC1 | -1
CNC(=O)N(O)C1N(C)C(=O)N(Cc2ccccc2)C1(C)C (centres undefined) | 1
COC(=O)c1ccc2nc(C3CCCCC3)c(Cc3ccccc3)n2c1 | 14* | TTR inh HuH7=14;TTR up confirm=-1
CC[C@@]1(c2cccc(Cl)c2)C(=O)N(C(=O)OC(C)C)N1C(=O)OC(C)C | -2
CC1=C(C(=O)Nc2ccccc2C)C(c2ccccc2)NC(=O)N1 (centres undefined) | -1
CCOC(=O)C1=CCC(c2ccccc2)N(S(=O)(=O)c2ccccc2C)C1 (centres undefined) | 5
COc1ccc(-c2nnc(SCC(=O)NCc3cccs3)n2C(C)C)cc1 | 11* | TTR inh HuH7=-10;TTR up confirm=2
CC(C)(C)OC(=O)NC1CCN(c2nc(-c3ccc(Br)cc3)cs2)CC1 | 4
COC(=O)C1=C(C)NC(=O)/C1=C\c1cc(C)n(-c2ccccc2F)c1C | 1
CCCN(CCC)CCCNC(=O)C1c2cc(OC)c(OC)cc2C(=O)N(C)C1c1cccnc1 (centres undefined) | 1
CCCc1nc2sc3c(c2c(=O)[nH]1)CCCC3 | -1
CC(C)(C)c1cnnn1-c1ccc(NC(=O)c2ccc3c(c2)OCO3)cc1 | -1
COc1cc(CN2CCC(C(=O)NC3CCCC3)CC2)cc(OC)c1O | 0
Cc1ccccc1C(=O)NCC(=O)c1ccccc1 | 2
COC[C@@H]1CCCN1c1ccc2c(c1)OCCCN(C1CC1)S2(=O)=O | 4
COc1ccccc1C(=O)NC1CCCCN(Cc2ccc(C)cc2)C1=O (centres undefined) | 3
COc1ccc(C(=O)O)c(O)c1 | 1
SMILES | TTR transcr act | others
Cc1c(C2(O)CCCCC2)[nH]c2cc(C(F)(F)F)ccc12 | -8
COc1ccc2[nH]c(C)c(C(=O)CN3CCOCC3)c2c1 | 16* | TTR inh HuH7=-10;TTR up confirm=0
CCCCn1nc2cc(C(=O)NC3CCc4ccccc43)ccc2c1OCC (centres undefined) | 1
COc1ccc(CNCc2cccc(C)c2)cc1 | 0
N#Cc1ccc(C(=O)OCC(=O)Nc2cccnc2Cl)cc1 | 16* | TTR inh HuH7=-10;TTR up confirm=-1
CC(C)(C)S(=O)N1Cc2cc(=O)n(Cc3ccccc3)cc2[C@H]1CCO (some centres undefined) | 11* | TTR inh HuH7=-9;TTR up confirm=1
COC(=O)[C@@]12CCCN1[C@H](c1ccc(-c3ccccc3)cc1)[C@H]1C(=O)N(C)C(=O)[C@H]12 | 4
CCn1c(SCC(=O)NCc2ccccc2)nc2nc3c(cc2c1=O)CCCC3 | -1
CCCCCNC(=O)c1cc(S(=O)(=O)N2CCCCC2)ccc1F | 11* | TTR inh HuH7=-9;TTR up confirm=0
Cc1cc(C(=O)NNC(=O)Nc2ccc(Cl)cc2)no1 | 0
C[C@H]1[C@@H](OC(=O)NCc2ccc(C(F)(F)F)cc2)CC[C@@]23CCCN2C(=O)CCC[C@@H]13 | -1
CC(C)C[C@H]1CNC(=S)N1C[C@H]1CCCN1C[C@H](CC(C)C)N1C[C@H](Cc2ccc(O)cc2)N(CC2CCCCCC2)C1=S | 25* | TTR inh HuH7=9;TTR up confirm=-1
CN(C(=O)COc1ccccc1)c1nc(-c2ccc(F)cc2)cs1 | -1
Cc1cccc(N2O[C@H]3C=C[C@@H]2C3)n1 | -1
CC(C)(C)c1ccc(C(=O)Nc2ccc(C(=O)N3CCOCC3)cc2)cc1 | 0
CN1C(c2ccccc2)CC2CN(c3ccccc3)C(=O)C21 (centres undefined) | 2
COC(=O)c1cccc(COC(=O)c2cccnc2SC)c1 | 12* | TTR inh HuH7=-3;TTR up confirm=0
C[C@@H]1CCN(C2CC2)S(=O)(=O)c2c(cccc2N2CC[C@@H](N(C)C)C2)O1 | 2
O=C(CSc1cccc[n+]1[O-])c1cc(Cl)ccc1Cl | 9.9* | TTR inh HuH7=-9;TTR up confirm=0

Bioassay records: PubChem, The Scripps Research Institute Molecular Screening Center
